Laboratory results taken from the supplement of paper PMC6555819.

Tested on: VDR:RXRa (NR concentration 270 nM, RXRa partner concentration 90 nM)
Assay: PBM binding z-score (relative to random genomic background probes); higher = stronger binding; sequences stand for … in GC…GCGATTGACAGCGTAGAATGAAGG
Description: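 Protein-binding microarray (Agilent 4x180K custom design, double-stranded 60-nt probes: 5' GC cap, 34-nt variable region, 24-nt constant primer region; full probe sequence given). Purified or IVT nuclear receptor:RXRα heterodimers (3:1 NR:RXRα, mostly 270:90 nM) or homodimers were incubated for 1 h in PBS with 2% milk and no ligand, then detected with Alexa488 antibodies. Fluorescence from o1-orientation probes (~5 replicates averaged) was converted to z-scores against 500 random hg19 background probes. Variable regions are seed direct-repeat (DR0–DR5) sites, all their single-nucleotide variants and half-site ablations.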

Question: Which PBM binding z-score does the source give for ATATGTAGGTTAGGGTCGTTCAGAAAGTAGGGAA here?
Answer: Its PBM binding z-score is 2.57.

Question: Which PBM binding z-score does the source give for CGTCTAAGGTCAGCAGGTCAGTGAAAGCGACGTG here?
Answer: The PBM binding z-score was 4.3.

Question: Which PBM binding z-score does the source give for TCGAGGAGGTTACGGGGGCATTCAGGGATGAAGA here?
Answer: Its PBM binding z-score is 5.08.

Question: Which PBM binding z-score does the source give for CTATGTAGGTTAAGGGGTTCATTCAGTTTGAAAG here?
Answer: Its PBM binding z-score is 7.62.

Question: How did the PBM binding z-score turn out when CCTACTGGGCCAAAGGTCATAGATTCCAATGCTC was run?
Answer: Its PBM binding z-score is 4.17.

Question: CGTACTAGGTCAAAGGACAGTGAAAGGCGACGTA was tested. Which PBM binding z-score did it give?
Answer: Its PBM binding z-score is 1.33.

Question: How did the PBM binding z-score turn out when ATATGTAAGTTAGGGTCATTCAGAAAGTAGGGAA was run?
Answer: The PBM binding z-score was 4.5.

Question: With ATCTAAAGGTCGAAGGTGAGTATACCCACCCGAA as the sequence, how does the PBM binding z-score read?
Answer: Its PBM binding z-score is 2.95.

Question: With CCTACTGGGCCAAAGGTCCTTGATTCCAATGCTC as the sequence, how does the PBM binding z-score read?
Answer: The PBM binding z-score was -0.303.

Question: CGAACTAGGTCACCAGAACAGTGAAGAGGTTGGA was tested. Which PBM binding z-score did it give?
Answer: The PBM binding z-score was 1.86.

Question: With CGTCCAAGGTCAGAGAGGTCAGTGTATGCCGAGT as the sequence, how does the PBM binding z-score read?
Answer: Its PBM binding z-score is 7.31.

Question: How did the PBM binding z-score turn out when CGAACTAGGTCAAAGAACAGTGAAAGGCGACGTA was run?
Answer: Its PBM binding z-score is 0.943.

Question: Which PBM binding z-score does the source give for ATATGTAGGTTAGCGGGGGTCATTCAGACTAGGC here?
Answer: The PBM binding z-score was 6.4.

Question: For CCTACAGGGCCAAGGTCATTGATCAGTCAAAGCA, which PBM binding z-score is on record?
Answer: Its PBM binding z-score is 3.39.

Question: Which PBM binding z-score does the source give for TAGCCTAGGTCATTGTGCCAGTATAGTACGCATC here?
Answer: Its PBM binding z-score is 2.33.

Question: For CCTACTGGGCCAAGGTCATAGATCAGTCAAAGCA, which PBM binding z-score is on record?
Answer: Its PBM binding z-score is 2.87.

Question: Which PBM binding z-score does the source give for CCGACGGGGGCAGAAAGGTTACCATACCATCCGG here?
Answer: Its PBM binding z-score is 4.49.

Question: ACTAGTAGGCCAAGGGTCACTCAAGATTAGTCCG was tested. Which PBM binding z-score did it give?
Answer: The PBM binding z-score was 2.93.

Question: How did the PBM binding z-score turn out when CCTTACGGGTCAAGGTAATAGCACGGGTGGTACG was run?
Answer: Its PBM binding z-score is 2.65.

Question: For TTTCCAAGGTGAAAGGTCGTTGATGCACGCCTTG, which PBM binding z-score is on record?
Answer: The PBM binding z-score was 3.38.

Question: For CTACGTAGGTTAAGGGGGTCATTCAGTTTGAAAG, which PBM binding z-score is on record?
Answer: The PBM binding z-score was 7.58.

Question: CCTAGCAGACCAATCTGGGTCACTCAAGGCTTGA was tested. Which PBM binding z-score did it give?
Answer: The PBM binding z-score was 0.199.

Question: How did the PBM binding z-score turn out when CGAACTAGGTCACCAGGACAGTGATGAGGTTGGA was run?
Answer: The PBM binding z-score was 2.17.

Question: With TCGAGTAGGTTACGGGGGCATTCTGGGATGAAGA as the sequence, how does the PBM binding z-score read?
Answer: The PBM binding z-score was 3.65.

Question: Which PBM binding z-score does the source give for ATATGTAGGATAGGGTCATTCAGAAAGTAGGGAA here?
Answer: The PBM binding z-score was 3.79.

Question: Which PBM binding z-score does the source give for ATATGTGGGTTATCGGGTCATTCAGTTTGCGCAT here?
Answer: Its PBM binding z-score is 5.21.

Question: For CCTCGGAGGACAACCGGAGGTCAGAGCTGCCAGA, which PBM binding z-score is on record?
Answer: Its PBM binding z-score is 1.9.

Question: With ATATGTACGTTAGGGTCATTCAGAAAGTAGGGAA as the sequence, how does the PBM binding z-score read?
Answer: The PBM binding z-score was 4.24.

Question: Which PBM binding z-score does the source give for ATATGTAGGTTAGGGTCATACAGAAAGTAGGGAA here?
Answer: The PBM binding z-score was 4.24.

Question: How did the PBM binding z-score turn out when GGTACGAGGGCAAAGTTGATAGCATCTGTCGACG was run?
Answer: Its PBM binding z-score is 1.14.

Question: How did the PBM binding z-score turn out when AGTCAAAGGTCACTAGGTAACGTAAGATTCAGCT was run?
Answer: Its PBM binding z-score is 5.23.

Question: With CCGAGTAGGTTACGAGAGGGCATTCAGTGCGAAT as the sequence, how does the PBM binding z-score read?
Answer: Its PBM binding z-score is 4.33.

Question: With ATCGAAAGGTCGAGGAGGTGAGTATACACCGTTT as the sequence, how does the PBM binding z-score read?
Answer: The PBM binding z-score was 4.25.

Question: Which PBM binding z-score does the source give for CTATGTAGGTTAAGGGGGTCATTCATTTTGAAAG here?
Answer: The PBM binding z-score was 7.08.

Question: With TAGCCTAGGCCATGGGCCAGTATACCACGCGAAC as the sequence, how does the PBM binding z-score read?
Answer: Its PBM binding z-score is -0.852.

Question: Which PBM binding z-score does the source give for CTATGTAGGTTTAGGGGGTCATTCAGTTTGAAAG here?
Answer: Its PBM binding z-score is 6.29.

Question: With GCTCGGAGGACAAGGTCACAGCTTTGTCCGTAGA as the sequence, how does the PBM binding z-score read?
Answer: Its PBM binding z-score is 3.47.

Question: Which PBM binding z-score does the source give for CGTCAAAGTTCAAGCTAACGTAACAGAAAGCAGC here?
Answer: Its PBM binding z-score is 4.18.

Question: For AGAATGGGGTTAAGATCAGGGAAACAGAATACAT, which PBM binding z-score is on record?
Answer: Its PBM binding z-score is 2.91.

Question: CTATGTAGGTTAAGGAGGTCATTCAGTTTGAAAG was tested. Which PBM binding z-score did it give?
Answer: The PBM binding z-score was 6.83.
